Experimental data: PubChem BioAssay
Values joined by “and” are separate entries in the source; they are usually repeats but may differ in a detail not shown here. Equal entries are not always repeated. Active and inactive are the calls of the source.

Legend:
[1] = compound effects on lung adenocarcinoma cell viability – A549, calcein-AM fluorescence, 48 h, basal, profiling panel (AID 1162); conditions: higher = more signal
[2] = compound effects on differentiated 3T3-L1 adipocyte viability – cell-based, 3T3-L1 adipocytes, calcein-AM fluorescence, 48 h, basal, profiling panel (AID 1163); conditions: 3T3-L1 adipocytes viability, higher = more signal
[3] = compound effects on hepatocellular carcinoma cell viability – HepG2, calcein-AM fluorescence, 48 h, basal, profiling panel (AID 1164); conditions: higher = more signal
[4] = compound effects on multiple myeloma cell viability – MM1S, calcein-AM fluorescence, 48 h, basal, profiling panel (AID 1165); conditions: higher = more signal
[5] = calcein-AM signal in unstimulated myeloma cells – cell-based, calcein-AM fluorescence, 48 h, PK04 Diversity Set, profiling panel (AID 1166); conditions: RPMI8226 myeloma viability, higher = more signal;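 note: cells grown under basal conditions without added stimulus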
[6] = JC-1 mitochondrial signal, unstimulated HepG2 cells – cell-based, JC-1 fluorescence, 24 h, 100 nL compound, profiling panel (AID 1167); conditions: HepG2 mitochondrial potential, higher = more signal
[7] = JC-1 mitochondrial signal, unstimulated adipocytes – cell-based, JC-1 fluorescence, 3T3-L1 adipocytes, 24 h, 100 nL compound, profiling panel (AID 1168); conditions: JC-1 mitochondrial fluorescence, higher = more signal, called active from +8 up or from −8 down
[8] = JC-1 mitochondrial signal, unstimulated myeloma cells – cell-based, JC-1 fluorescence, RPMI8226, 24 h, 100 nL compound, profiling panel (AID 1169); conditions: JC-1 mitochondrial potential fluorescence, higher = more signal
[9] = JC-1 mitochondrial signal, unstimulated MM1S myeloma – cell-based, JC-1 fluorescence, 24 h, 100 nL compound, profiling panel (AID 1170); conditions: MM1S mitochondrial potential, higher = more signal
[10] = resazurin metabolic signal in A549 cells – cell-based, resazurin fluorescence, 24 h, PK04 Diversity Set, profiling panel (AID 1171); conditions: A549 viability, higher = more signal, called active from +8 up or from −8 down
Note: test concentration not given here.

SMILES	z-score [1]	z-score [2]	z-score [3]	z-score [4]	z-score [5]	z-score [6]	z-score [7]	z-score [8]	z-score [9]	z-score [10]
C=CCN(CCCC)C(=O)C(c1cccs1)N(CCOCCO)C(=O)/C=C\C(=O)O (stereo not given)	1.12 and 0.149	0.185 and -0.242	0.914 and 0.824	1.04 and 1.56	1.05 and -0.0726	0.644 and 1.03	0.713 (inactive) and 0.0219 (inactive)	0.835 and 0.00316	-1.11 and -0.822	-0.557 (inactive) and -0.469 (inactive)
C#CCN1C(/C=C/c2ccccc2)C(=O)OC[C@H]1c1ccccc1 (stereo not given in full)	-0.002 and -0.112	1.74 and 0.227	-0.0288 and -0.167	-0.0906 and -0.0281	-0.712 and -1.8	1.04 and 0.221	1.37 (inactive) and 0.0383 (inactive)	-0.749 and 0.481	-0.328 and -1.12	-0.925 (inactive) and 1.15 (inactive)
CC(C)N1CC=CC23O[C@@H]4C=CCCOC(=O)C4[C@H]2C(=O)N(C(C)CO)[C@@H]3C1=O (stereo not given in full)	-0.507 and 0.287	1.61 and 1.45	-0.658 and -0.153	1.24 and 0.914	0.264 and 0.678	0.534 and 0.979	1.21 (inactive) and 1.41 (inactive)	0.0803 and 0.664	1.69 and 1.02	0.0618 (inactive) and 0.502 (inactive)
COC(=O)[C@@]1(Cc2ccc(F)cc2)[C@H]2c3cc(C(=O)N4CCCC4)n(Cc4c(CO)[nH]cc(C)c4=O)c3C[C@H]2CN1C(=O)c1ccccc1	-1.51 and -0.994	0.284 and -0.41	-0.272 and -0.426	-1.2 and -0.26	-1.34 and -0.473	1.07 and 0.498	-0.217 (inactive) and -1.18 (inactive)	-0.409 and 0.893	0.1 and 0.277	-0.133 (inactive) and 2.11 (inactive)
CO[C@@H]1COC(=O)CC=C[C@H](C)COC(=O)[C@H](C)NC(=O)CC=C[C@H]1C	0.158	0.31	0.46	0.122	0.353	1.04	0.214 (inactive)	-0.0124	0.955	0.162 (inactive)
C=CCN(Cc1ccccc1)C(=O)C1N(c2ccc(CCO)cc2)C(=O)C2C(C(=O)O)C3C=CC21O3 (stereo not given)	0.14 and -0.777	0.103 and 0.408	-0.0042 and -0.474	0.298 and 1.04	-0.6 and -0.438	0.0701 and -0.213	0.543 (inactive) and 0.024 (inactive)	-0.79 and 0.726	1.09 and 0.0787	-1.06 (inactive) and -0.459 (inactive)
C=C[C@H](OC)[C@@H](O)c1ccc(O)c(F)c1	-0.52 and -0.4	-0.345 and -0.128	-0.0991 and 0.594	-1.17 and 1.06	0.544 and 0.196	-0.914 and 0.658	-0.186 (inactive) and -0.636 (inactive)	0.675 and 0.679	-0.0752 and -0.474	-0.535 (inactive) and -0.0165 (inactive)
